From PubChem BioAssay (NCATS)
Records with an inconclusive call do not appear. A call without a number means that no potency is given here. Calls of active or inactive are those of the source. Unless noted, calls follow the shape of the dose curve; as a rule, active = well fitted curve in the direction sought with a large enough effect; inconclusive = small, poorly fitted or top-dose-only effect, or another doubt; inactive = no such curve, though single readings can be large; an effect the other way counts as inactive or inconclusive. Starred links: 1 amine or outer side, 2 acyl side, 3 side chain; linkers in the order of their positions; H or OH if unused. Positions of bridges follow the written chain, without caps; N, C: chain ends. Non-standard residues stand in square brackets, D forms with d. Residues, ends and D or L forms follow the SMILES beside them. ξ: configuration not given here. *: point of attachment. X3 = C[C@@H](Oc1ccc([C@H](N[*:1])C(=O)[*:2])cc1)[C@]1(/C=C\C(=O)[*:3])CO1; d(aIle) = CC[C@H](C)[C@@H](N)C(=O)O; X2 = CC(C)[C@@H](O)C(C)C(=O)*; ξNMeF = CNC(Cc1ccccc1)C(=O)O; ξT = CC(O)C(N)C(=O)O; ξS = NC(CO)C(=O)O

Assays:
[1] = HPAF-II 24hr Apoptosis Induction qHTS against the NCATS CANVASS Library (AID 1347356)
How it was run: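 500 HPAF-II cells/well; compounds in 11-pnt qHTS; 24 h, 37 C/5% CO2; Caspase-Glo 3/7 added, 15 min RT dark; luminescence read. Doxorubicin control.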

[2] = HEK293 18hr Apoptosis Induction qHTS against the NCATS CANVASS Library (AID 1347357)
How it was run: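 Caspase-Glo 3/7 luminescence (15 min, room temperature) measured apoptosis after an 18-hour, 37 degrees C exposure of HEK293 cells (500 cells/well) to compounds in 11 points.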

[3] = HPAF-II 12hr Apoptosis Induction qHTS against the NCATS CANVASS Library (AID 1347358)
How it was run: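 Caspase-Glo 3/7 luminescence (DEVD substrate) reports caspase activity in HPAF-II cells after 12 h compound treatment at 37 degrees C. Compounds were tested in an 11-point series. Doxorubicin served as control.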

[4] = HEK293 24hr Apoptosis Induction qHTS against the NCATS CANVASS Library (AID 1347359)
How it was run: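 HEK293 cells (500/well, DMEM + 10% FBS) were exposed to compounds in an 11-point series for 24 hours at 37 degrees C, then caspase-3/7 activity was read by Caspase-Glo DEVD luciferase luminescence after 15 min.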

[5] = HPAF-II 18hr Apoptosis Induction qHTS against the NCATS CANVASS Library (AID 1347360)
How it was run: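 Caspase-3/7 activation was measured with luminescent Caspase-Glo 3/7 reagent (15 min, RT) in HPAF-II cancer cells (500 cells/well). Before detection, cells had been treated for 18 h at 37 C with compounds (11 points).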

[6] = target: Luciferin 4-monooxygenase (Photinus pyralis) (UniProt P08659); experiment: Firefly luciferase counterscreen qHTS: Assay Interference Panel against the NCATS CANVASS Library (AID 1347363); also: potency is read from the fitted curve at half-maximal effect
How it was run: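 Purified P. pyralis luciferase was added to compounds (11-point series) preincubated 15 min at room temperature with substrate containing 0.013 mM D-luciferin and 0.013 mM ATP; luminescence was read after 5 min.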

[7] = J3T Cancer Cell Toxicity qHTS against the NCATS CANVASS Library (AID 1347371); also: potency is read from the fitted curve at half-maximal effect
How it was run: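 Dog glioma J3T, 500 cells/well; cpd 11-pt qHTS; 72 hr, 37C/5% CO2; CellTiterGlo ATP luminescence readout.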

[8] = target: Nuclear receptor subfamily 1 group I member 3 (Homo sapiens) (UniProt Q14994); experiment: qHTS for Constitutive Androstane Receptor (CAR) Agonist screened against the NCATS CANVASS Library (AID 1347373);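 also: every well also contained 1.5 µM PK11195 alongside the test compound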; also: potency is read from the fitted curve at half-maximal effect
How it was run: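 Luciferase read-out (ONE-Glo, 30 min RT) of CYP2B6-2.2kb promoter activity in double-stable HepG2-hCAR cells after 24hr compound exposure with 1.5uM PK11195 present; viability measured first by CellTiter-Fluor.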

[9] = qHTS for Hypoxia signaling pathway (HIF-1) agonists against the NCATS CANVASS Library (AID 1347375)
How it was run: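 Read-out: beta-lactamase FRET (CCF4-AM, ex 405, em 460 and 530 nm) after 2 h at room temperature. ME-180 cells stably carrying HRE-bla were treated 17 h at 37C with compounds in an 11-point concentration series.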

[10] = 10-beta competent E. coli microbial cell viability qHTS against the NCATS CANVASS Library (AID 1347376); also: series mostly up to about 46 µM
How it was run: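 Luminescence from BacTiter-Glo ATP detection served as the viability read-out; bacteria (0.2 OD) had been incubated overnight at 37C with pin-transferred compounds at 11 concentrations.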

[11] = DH5-alpha competent E. coli microbial cell viability qHTS against the NCATS CANVASS Library (AID 1347377); settings: outcome: dose series up to 46.1 µM unless noted
How it was run: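 Luminescent ATP read-out (BacTiter-Glo, 20 min RT) after overnight 37C culture of DH5-alpha E. coli with compounds; daunomycin control at 0.2 nM–9.2 uM final.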

[12] = qHTS for H2AX Agonists against the NCATS CANVASS Library (AID 1347378)
How it was run: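 Phospho-H2AX (S139) in CHO-K1 lysates measured by HTRF, reported as 665/615 nm emission ratio after 24 hr antibody incubation at room temperature. Cells were first treated with a compound series for 3 hr at 37C (0.76% DMSO final).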

[13] = Inflammasome Signaling qHTS Counterscreen: IL-1-beta AlphaLISA counterscreen against the NCATS CANVASS Library (AID 1347381);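 also: cell-free check with purified IL-1β in medium and no THP-1 cells; series mostly up to about 57 µM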
How it was run: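 Here, no cellular stimulation occurs; compounds in an 11-point series meet 4 pg purified IL-1-beta directly. Bead-based AlphaLISA detection follows (1 h acceptor/antibody, then 30 min donor, dark, room temperature), with excitation at 680 nm.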

[14] = Cytotoxicity qHTS for assessment of Hepg2 cells membrane integrity screened against the NCATS CANVASS Library (AID 1347387)
How it was run: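 LDH release read by fluorescence (560 nm ex/590 nm em) after CytoTox-ONE addition and 10 min RT; signal tracks lysed cells. HepG2, 2000 cells/well, plated overnight; compound 5 hr, 37C, 5% CO2, final 0.59 nM - 46 uM, 11 points.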

[15] = qHTS for activators of dead-cell proteases activity screened against the NCATS CANVASS Library (AID 1347392);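 also: luminescence from protease leaking out of membrane-damaged cells cleaving impermeant substrate; rising signal means more cytotoxicity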
How it was run: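 Cytotoxicity in HepG2 cells was assessed by released protease cleaving AAF-aminoluciferin, with luminescence as signal. Exposure lasted 5 h at 37C across an 11-point series.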

[16] = qHTS for inhibitors of Rabies Virus screened against the NCATS CANVASS Library (AID 1347402; calls by dose curve; also: series mostly up to about 46 µM)

Sequence of Nuclear receptor subfamily 1 group I member 3 (Homo sapiens) (Q14994 whole entry, looked up): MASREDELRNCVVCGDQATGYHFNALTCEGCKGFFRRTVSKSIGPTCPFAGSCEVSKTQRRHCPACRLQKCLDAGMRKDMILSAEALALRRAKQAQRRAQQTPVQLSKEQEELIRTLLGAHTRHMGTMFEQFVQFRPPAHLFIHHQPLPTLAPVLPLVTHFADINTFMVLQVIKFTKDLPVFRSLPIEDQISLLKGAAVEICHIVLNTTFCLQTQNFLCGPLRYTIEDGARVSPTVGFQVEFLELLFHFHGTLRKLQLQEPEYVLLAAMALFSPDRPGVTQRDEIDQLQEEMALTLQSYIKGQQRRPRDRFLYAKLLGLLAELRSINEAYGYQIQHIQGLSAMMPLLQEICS
Sequence of Luciferin 4-monooxygenase (Photinus pyralis) (P08659 whole entry, looked up): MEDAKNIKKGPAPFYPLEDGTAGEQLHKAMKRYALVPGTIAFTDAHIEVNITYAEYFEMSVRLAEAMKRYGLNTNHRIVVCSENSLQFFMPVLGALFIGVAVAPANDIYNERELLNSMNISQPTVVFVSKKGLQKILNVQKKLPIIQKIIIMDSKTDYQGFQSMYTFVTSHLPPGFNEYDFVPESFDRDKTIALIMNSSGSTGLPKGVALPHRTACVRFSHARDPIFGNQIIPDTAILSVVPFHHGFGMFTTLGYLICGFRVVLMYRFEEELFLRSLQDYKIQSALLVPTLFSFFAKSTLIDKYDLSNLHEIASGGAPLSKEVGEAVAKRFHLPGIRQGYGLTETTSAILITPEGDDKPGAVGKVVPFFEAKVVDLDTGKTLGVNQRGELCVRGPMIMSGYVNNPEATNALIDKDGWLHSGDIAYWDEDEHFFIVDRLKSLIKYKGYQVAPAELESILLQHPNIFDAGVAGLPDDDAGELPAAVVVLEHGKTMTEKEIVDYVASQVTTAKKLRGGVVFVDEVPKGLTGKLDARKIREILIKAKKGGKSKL

Row | SMILES | outcome [1] | outcome [2] | outcome [3] | outcome [4] | outcome [5] | Potency [6] | Potency [7] | Potency [8] | outcome [9] | outcome [10] | outcome [11] | Potency [12] | outcome [13] | outcome [14] | outcome [15] | outcome [16]
1 | CC[C@]12C=CCN3CC[C@]4(C(=C(C(=O)OC)C1)Nc1ccccc14)[C@@H]32 | inactive | inactive | inactive | inactive | inactive | inactive | inactive | inactive | inactive | inactive | inactive | inactive | inactive | inactive | inactive | inactive
2 | CO[C@H]1C[C@H](O[C@H]2[C@@H](O)C[C@H](O[C@H]3CC[C@]4(C=O)[C@H]5CC[C@]6(C)C(C7=CC(=O)OC7)CC[C@]6(O)[C@@H]5CC[C@]4(O)C3)O[C@@H]2C)O[C@H](C)[C@H]1O[C@H]1C[C@@H](OC)[C@@H](O[C@@H]2O[C@H](CO)[C@@H](O)[C@H](O)[C@H]2O)[C@@H](C)O1 (stereo partly specified) | inactive | inactive | inactive | inactive | inactive | inactive | 0.332 µM (active) | inactive | inactive | inactive | inactive | inactive | inactive | inactive | inactive | –
3 | c1ccc2nc3c(cc2c1)[nH]c1ccccc13 | inactive | inactive | inactive | inactive | inactive | 1.72 µM (active) | inactive | 18.6 µM (active) | inactive | inactive | inactive | inactive | inactive | inactive | inactive | inactive
4 | C=CC(C)(C)[C@@]12C[C@H]3C(=O)N/C(=C\c4cnc[nH]4)C(=O)N3[C@@H]1Nc1ccccc12 | inactive | inactive | inactive | inactive | inactive | inactive | inactive | inactive | inactive | inactive | inactive | inactive | inactive | inactive | inactive | inactive
5 | CO[C@@H](C[C@@H](C)[C@@H](O)/C=C/C=C/CNC(=O)C(C)(C)[C@H](O)\C(C)=C/C=C\C=C\Cc1cnco1)[C@]1(O)[C@@H](C)C(=O)N(C)[C@@]12COC2=O | – | – | – | – | – | – | – | – | – | – | – | – | – | – | – | inactive
6 | CC[C@H](C)[C@H]1NC(=O)[C@@H](NC(=O)C(C)[C@H](O)C(C)C)[C@@H](C)OC(=O)C2COC(=O)CNC(=O)/C=C\[C@]3(CO3)[C@@H](C)Oc3ccc(cc3)[C@H](NC1=O)C(=O)N(C)C(Cc1ccccc1)C(=O)NC(C(C)O)C(=O)N2 (stereo partly specified) (X2-T[d(aIle)][X3][ξNMeF][ξT][ξS]; ester 1-C; linker 3-6 via G) | inactive | inactive | inactive | inactive | inactive | inactive | inactive | inactive | inactive | inactive | inactive | inactive | inactive | inactive | inactive | inactive
7 | O=Cc1ccc2n1C[C@@]1(C[C@H](O)[C@@H](CO)O1)OC2 | – | – | – | – | – | – | – | – | – | – | – | – | – | – | – | inactive
